Assay results taken from paper PMC9911399, “Two distinct binding modes provide the RNA-binding protein RbFox with extraordinary sequence specificity”.
Changes are numbered by the printed parent chain; changes in the protein carry UniProt numbers. In all, about 16,000 sequences were measured (“ka relative to ugcaugu”: median about 0.096, highest 2% from about 0.35 on). The sample as a whole holds a higher share of the highest values than the screen did.

T1: RBFOX1 RRM RbFoxmut (Fox-RRM*) (Homo sapiens, UniProt Q9NWB1 109-208, R118D;E147R;N151S;E152T)
T1 sequence: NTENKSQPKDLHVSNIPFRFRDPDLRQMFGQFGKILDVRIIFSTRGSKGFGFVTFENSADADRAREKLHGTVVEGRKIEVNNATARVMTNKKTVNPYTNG

B1: CUGAGUG (DNA:RNA)
RNA: GGGAGACCGGAAUUCAGAUUGUCCCUGAGUGUUAAAUCCCGUCGUAGCCACCA
DNA 1: CAATCTGAATTCCGGTCTCCC
DNA 2: TGGTGGCTACGACGGGATT
B2: UCACCCA (DNA:RNA)
RNA: GGGAGACCGGAAUUCAGAUUGUCCUCACCCAUUAAAUCCCGUCGUAGCCACCA
DNA 1: CAATCTGAATTCCGGTCTCCC
DNA 2: TGGTGGCTACGACGGGATT
B3: UAGGGAC (DNA:RNA)
RNA: B1 RNA with C25U, U26A, A28G, U30A, G31C
DNA 1: CAATCTGAATTCCGGTCTCCC
DNA 2: TGGTGGCTACGACGGGATT
B4: CACCAGG (DNA:RNA)
RNA: B1 RNA with U26A, G27C, A28C, G29A, U30G
DNA 1: CAATCTGAATTCCGGTCTCCC
DNA 2: TGGTGGCTACGACGGGATT
B5: ACCAGGG (DNA:RNA)
RNA: B1 RNA with C25A, U26C, G27C, U30G
DNA 1: CAATCTGAATTCCGGTCTCCC
DNA 2: TGGTGGCTACGACGGGATT
B6: GAGGAGG (DNA:RNA)
RNA: B1 RNA with C25G, U26A, A28G, G29A, U30G
DNA 1: CAATCTGAATTCCGGTCTCCC
DNA 2: TGGTGGCTACGACGGGATT
B7: AGGGGGG (DNA:RNA)
RNA: B1 RNA with C25A, U26G, A28G, U30G
DNA 1: CAATCTGAATTCCGGTCTCCC
DNA 2: TGGTGGCTACGACGGGATT
B8: GAGGUUG (DNA:RNA)
RNA: B1 RNA with C25G, U26A, A28G, G29U
DNA 1: CAATCTGAATTCCGGTCTCCC
DNA 2: TGGTGGCTACGACGGGATT
B9: ACCGAGG (DNA:RNA)
RNA: B1 RNA with C25A, U26C, G27C, A28G, G29A, U30G
DNA 1: CAATCTGAATTCCGGTCTCCC
DNA 2: TGGTGGCTACGACGGGATT
B10: CAGGUUG (DNA:RNA)
RNA: B1 RNA with U26A, A28G, G29U
DNA 1: CAATCTGAATTCCGGTCTCCC
DNA 2: TGGTGGCTACGACGGGATT
B11: CCCCAGG (DNA:RNA)
RNA: B1 RNA with U26C, G27C, A28C, G29A, U30G
DNA 1: CAATCTGAATTCCGGTCTCCC
DNA 2: TGGTGGCTACGACGGGATT
B12: AGGGUUG (DNA:RNA)
RNA: B1 RNA with C25A, U26G, A28G, G29U
DNA 1: CAATCTGAATTCCGGTCTCCC
DNA 2: TGGTGGCTACGACGGGATT
B13: UCCCCAC (DNA:RNA)
RNA: B2 RNA with A27C, C30A, A31C
DNA 1: CAATCTGAATTCCGGTCTCCC
DNA 2: TGGTGGCTACGACGGGATT
B14: CUACCCG (DNA:RNA)
RNA: B2 RNA with U25C, C26U, A31G
DNA 1: CAATCTGAATTCCGGTCTCCC
DNA 2: TGGTGGCTACGACGGGATT
B15: GUGUCAG (DNA:RNA)
RNA: B1 RNA with C25G, A28U, G29C, U30A
DNA 1: CAATCTGAATTCCGGTCTCCC
DNA 2: TGGTGGCTACGACGGGATT
B16: AUACAAG (DNA:RNA)
RNA: B1 RNA with C25A, G27A, A28C, G29A, U30A
DNA 1: CAATCTGAATTCCGGTCTCCC
DNA 2: TGGTGGCTACGACGGGATT
B17: CAAUGCG (DNA:RNA)
RNA: B1 RNA with U26A, G27A, A28U, U30C
DNA 1: CAATCTGAATTCCGGTCTCCC
DNA 2: TGGTGGCTACGACGGGATT
B18: GGGAUGA (DNA:RNA)
RNA: B1 RNA with C25G, U26G, G29U, U30G, G31A
DNA 1: CAATCTGAATTCCGGTCTCCC
DNA 2: TGGTGGCTACGACGGGATT
B19: CGCGCUU (DNA:RNA)
RNA: B1 RNA with U26G, G27C, A28G, G29C, G31U
DNA 1: CAATCTGAATTCCGGTCTCCC
DNA 2: TGGTGGCTACGACGGGATT
B20: AGAAGCG (DNA:RNA)
RNA: B1 RNA with C25A, U26G, G27A, U30C
DNA 1: CAATCTGAATTCCGGTCTCCC
DNA 2: TGGTGGCTACGACGGGATT
B21: CUCCUCC (DNA:RNA)
RNA: B1 RNA with G27C, A28C, G29U, U30C, G31C
DNA 1: CAATCTGAATTCCGGTCTCCC
DNA 2: TGGTGGCTACGACGGGATT
B22: CUGCAGA (DNA:RNA)
RNA: B1 RNA with A28C, G29A, U30G, G31A
DNA 1: CAATCTGAATTCCGGTCTCCC
DNA 2: TGGTGGCTACGACGGGATT
B23: UGCAUCU (DNA:RNA)
RNA: B2 RNA with C26G, A27C, C28A, C29U, A31U
DNA 1: CAATCTGAATTCCGGTCTCCC
DNA 2: TGGTGGCTACGACGGGATT
B24: UGCAAUC (DNA:RNA)
RNA: B1 RNA with C25U, U26G, G27C, G29A, G31C
DNA 1: CAATCTGAATTCCGGTCTCCC
DNA 2: TGGTGGCTACGACGGGATT
B25: CUGCAUC (DNA:RNA)
RNA: B1 RNA with A28C, G29A, G31C
DNA 1: CAATCTGAATTCCGGTCTCCC
DNA 2: TGGTGGCTACGACGGGATT
B26: UGAAUCU (DNA:RNA)
RNA: B2 RNA with C26G, C28A, C29U, A31U
DNA 1: CAATCTGAATTCCGGTCTCCC
DNA 2: TGGTGGCTACGACGGGATT
B27: CCUGCAU (DNA:RNA)
RNA: B2 RNA with U25C, A27U, C28G, C30A, A31U
DNA 1: CAATCTGAATTCCGGTCTCCC
DNA 2: TGGTGGCTACGACGGGATT
B28: AGCAGCA (DNA:RNA)
RNA: B1 RNA with C25A, U26G, G27C, U30C, G31A
DNA 1: CAATCTGAATTCCGGTCTCCC
DNA 2: TGGTGGCTACGACGGGATT
B29: ACAAAUC (DNA:RNA)
RNA: B1 RNA with C25A, U26C, G27A, G29A, G31C
DNA 1: CAATCTGAATTCCGGTCTCCC
DNA 2: TGGTGGCTACGACGGGATT
B30: UUGGAGA (DNA:RNA)
RNA: B1 RNA with C25U, A28G, G29A, U30G, G31A
DNA 1: CAATCTGAATTCCGGTCTCCC
DNA 2: TGGTGGCTACGACGGGATT
B31: GUGGAGA (DNA:RNA)
RNA: B1 RNA with C25G, A28G, G29A, U30G, G31A
DNA 1: CAATCTGAATTCCGGTCTCCC
DNA 2: TGGTGGCTACGACGGGATT
B32: UUGGAUC (DNA:RNA)
RNA: B1 RNA with C25U, A28G, G29A, G31C
DNA 1: CAATCTGAATTCCGGTCTCCC
DNA 2: TGGTGGCTACGACGGGATT
B33: GUGGAUG (DNA:RNA)
RNA: B1 RNA with C25G, A28G, G29A
DNA 1: CAATCTGAATTCCGGTCTCCC
DNA 2: TGGTGGCTACGACGGGATT
B34: GUGGAUU (DNA:RNA)
RNA: B1 RNA with C25G, A28G, G29A, G31U
DNA 1: CAATCTGAATTCCGGTCTCCC
DNA 2: TGGTGGCTACGACGGGATT
B35: UUGGAUG (DNA:RNA)
RNA: B1 RNA with C25U, A28G, G29A
DNA 1: CAATCTGAATTCCGGTCTCCC
DNA 2: TGGTGGCTACGACGGGATT
B36: GUGGAUC (DNA:RNA)
RNA: B1 RNA with C25G, A28G, G29A, G31C
DNA 1: CAATCTGAATTCCGGTCTCCC
DNA 2: TGGTGGCTACGACGGGATT
B37: GCGUGGA (DNA:RNA)
RNA: B1 RNA with C25G, U26C, A28U, U30G, G31A
DNA 1: CAATCTGAATTCCGGTCTCCC
DNA 2: TGGTGGCTACGACGGGATT
B38: UUGGAUU (DNA:RNA)
RNA: B1 RNA with C25U, A28G, G29A, G31U
DNA 1: CAATCTGAATTCCGGTCTCCC
DNA 2: TGGTGGCTACGACGGGATT

These binders were tested against T1, RBFOX1 RRM RbFoxmut (Fox-RRM*) (assay: EMSA; HiTS-Eq, 1 nM pool, 10 min; buffer printed only for the single-RNA assays: 10 mM Tris pH 7.5, 150 mM NaCl, 3.4 mM EDTA, 0.001% NP-40, 30 C). Settings: tags: His6 N-terminal (pET28a); label: 5' 32P.
In short: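 These values rest on relative association constants, computed from read-count changes of each RNA species versus the control reaction and normalised to the cognate motif. Reads came from free RNA recovered by 8% native PAGE after purified RbFox RRM (wild type or mutant) at increasing concentrations was equilibrated for 10 min in 50 µL with 1 nM of a 5′-radiolabelled pool with 7 randomized nucleotides and DNA-annealed flanks.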

Binder | binding signal
B1 | 0.142 KA relative to UGCAUGU
B2 | 0.0824 KA relative to UGCAUGU
B3 | 0.0789 KA relative to UGCAUGU
B4 | 0.0996 KA relative to UGCAUGU
B5 | 0.0771 KA relative to UGCAUGU
B6 | 0.0833 KA relative to UGCAUGU
B7 | 0.104 KA relative to UGCAUGU
B8 | 0.552 KA relative to UGCAUGU
B9 | 0.0689 KA relative to UGCAUGU
B10 | 0.371 KA relative to UGCAUGU
B11 | 0.0949 KA relative to UGCAUGU
B12 | 0.578 KA relative to UGCAUGU
B13 | 0.118 KA relative to UGCAUGU
B14 | 0.0609 KA relative to UGCAUGU
B15 | 0.137 KA relative to UGCAUGU
B16 | 0.0924 KA relative to UGCAUGU
B17 | 0.13 KA relative to UGCAUGU
B18 | 0.267 KA relative to UGCAUGU
B19 | 0.1 KA relative to UGCAUGU

Binder | binding signal
B20 | 0.107 KA relative to UGCAUGU
B21 | 0.0813 KA relative to UGCAUGU
B22 | 0.136 KA relative to UGCAUGU
B23 | 0.727 KA relative to UGCAUGU
B24 | 0.102 KA relative to UGCAUGU
B25 | 0.457 KA relative to UGCAUGU
B26 | 0.244 KA relative to UGCAUGU
B27 | 0.139 KA relative to UGCAUGU
B28 | 0.14 KA relative to UGCAUGU
B29 | 0.0702 KA relative to UGCAUGU
B30 | 0.0955 KA relative to UGCAUGU
B31 | 0.118 KA relative to UGCAUGU
B32 | 0.321 KA relative to UGCAUGU
B33 | 1.04 KA relative to UGCAUGU
B34 | 0.1 KA relative to UGCAUGU
B35 | 0.61 KA relative to UGCAUGU
B36 | 0.357 KA relative to UGCAUGU
B37 | 0.092 KA relative to UGCAUGU
B38 | 0.106 KA relative to UGCAUGU
